Bioassay records deposited in PubChem BioAssay by National Center for Advancing Translational Sciences (NCATS).
FLuc counter = counter-screen for miR-21 project: firefly luciferase inhibitors or activators; purified FLuc, Km substrates, luminescence inhibition; P08659; 6.9% of 360,000 active; AID 588342; Potency, µM (doses to about 57.5 µM), for the others: at the highest dose activity change, negative = inhibition, usual class: inhibitors;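 also: plate controls were vehicle for no effect and reference inhibitor for full effect; nearly all actives have a fitted effect of over 55% in size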
Target sequence (P08659 whole entry, looked up): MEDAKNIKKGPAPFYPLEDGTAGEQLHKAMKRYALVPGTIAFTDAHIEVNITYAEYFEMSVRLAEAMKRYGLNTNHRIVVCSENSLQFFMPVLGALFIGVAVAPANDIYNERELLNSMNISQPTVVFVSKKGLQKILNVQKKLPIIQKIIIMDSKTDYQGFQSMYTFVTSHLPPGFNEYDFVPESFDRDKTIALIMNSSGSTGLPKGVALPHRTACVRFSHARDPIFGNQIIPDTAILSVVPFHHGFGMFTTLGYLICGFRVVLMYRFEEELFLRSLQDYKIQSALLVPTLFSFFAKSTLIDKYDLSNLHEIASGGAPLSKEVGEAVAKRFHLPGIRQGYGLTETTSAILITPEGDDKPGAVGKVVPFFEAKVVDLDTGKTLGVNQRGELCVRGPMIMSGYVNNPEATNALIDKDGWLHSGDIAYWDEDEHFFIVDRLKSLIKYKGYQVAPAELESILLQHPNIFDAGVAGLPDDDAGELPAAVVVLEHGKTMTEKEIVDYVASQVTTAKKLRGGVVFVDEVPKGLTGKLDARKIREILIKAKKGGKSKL
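Purified P. pyralis luciferase, 10 nM final, with Km-level 10 uM D-luciferin and 10 uM ATP in 50 mM Tris acetate pH 7.5, 10 mM Mg acetate, 0.01% Tween-20, 0.05% BSA; 6-point qHTS titration about 60 µM downward; luminescence read.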
NPC1 prom act = activates the NPC1 promoter; Huh7 NPC1 promoter luciferase reporter, 24 h; Potency, µM (series often up to 9.22 µM), inactives show at the highest dose activation, actives largely listed as activators; 2.4% of 320,000 active; AID 485313; also: % of control where 0% means no effect; nearly all actives have a fitted effect of over 60% in size
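Luciferase expression driven by the NPC1 promoter was measured in stably transfected Huh7 cells after a 24 h compound incubation, using a luciferase reagent and a luminescence read.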
Rab9 prom act = Rab9 promoter activation; AID 485297; Potency, µM (series often up to 9.22 µM), inactives show top-dose activation, negative = inhibition, hits mostly activators; Huh7 Rab9 promoter-luciferase reporter, luminescence, 24 h; 2.8% of 320,000 active; also: % of control where 0% means no effect; nearly all actives have a fitted effect of over 60% in size
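Steps: seed 1500 Huh7 Rab9-luc cells per well, rest 2 h at 37 °C; add compound in DMSO; incubate 24 h; add luciferase reagent, 10 min ambient; read luminescence.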
ELG1 genotox = inducers of genotoxicity in HEK293T ELG1-luciferase cells; 1.3% of 330,000 active; AID 504466; Potency, µM (doses to about 46 µM), for the others: top-dose activity change, positive = activation, actives largely listed as activators; HEK293T ELG1-luciferase reporter, luminescence, 16 h; also: % of control where 0% means no effect; nearly all actives have a fitted effect of over 60% in size
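HEK293T cells expressing luciferase-tagged ELG1 were treated with compound or DMSO for 16 hr at 37°C. Luciferase activity was then read after 30 min with ONE-Glo at room temperature; rising signal flags genetic stress.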
SMN2 splice enh = increases expression of the SMN2 splice variant; Potency, µM (top dose mostly 46.1 µM), for the others: at the highest dose activity change, positive = activation, most hits filed as activators; HEK293 SMN2-luciferase splicing reporter, luminescence, 30-36 h; 2.8% of 210,000 active; also: % of control where 0% means no effect; nearly all actives have a fitted effect of over 55% in size
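HEK293 cells carry an SMN2 minigene-luciferase reporter in which exon 7 inclusion puts luciferase in frame. Cells were seeded at 2000 cells/well, attached for 10-12 hours, then exposed to compounds for 30-36 hours at 37C before ONE-Glo luminescence.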
The depositor's hits bear a star; ? = inconclusive; / = no result given; [ ] = dose if it differs, or a comment. In the library only some 7.4% were active in any assay of this set; here they are far more common. Calls follow the shape of the dose curve; as a rule, active = well fitted curve in the direction sought with a large enough effect; inconclusive = small, poorly fitted or top-dose-only effect, or another doubt; inactive = no such curve, though single readings can be large; an effect the other way counts as inactive or inconclusive. Potency is read from the fitted curve at half-maximal effect.

SMILES	FLuc counter	NPC1 prom act	Rab9 prom act	ELG1 genotox	SMN2 splice enh
O=[N+]([O-])c1ccccc1-c1nc(-c2ccc(Br)o2)no1	3µM*	3.2µM*	2.8µM*	?	17%[1.84 µM]
COc1cc(-c2ccccc2)nc(N)n1	?	?	3.2µM*	16µM*	1%
COc1ccc(-c2cc(-c3ccccc3)nc(Cl)n2)cc1OC	?	-14%	0%	-5%	/
c1ccc(OCc2nc(-c3cccs3)no2)cc1	7.6µM*	3.5µM*	3.2µM*	13µM*	?
COc1cccc(/C=C/C(=O)c2cccc([N+](=O)[O-])c2)c1	8.5µM*	-9%	-2%	?	-3%
O=C(NC(=S)N1CCOCC1)c1cn(-c2ccccc2)nc1-c1ccccc1	17µM*	0%	1%	-8%	/
COc1ccccc1OCCSc1nc2ccccc2c(=O)[nH]1	?	16%	15%	?	?
O=C(O)c1ccc(C=NNC(=O)c2ccccc2NS(=O)(=O)c2cccs2)cc1	/	/	/	3%	/
COc1ccc(/C=C(\C#N)C(=O)Nc2ccccn2)cc1	2.1µM*	-8%	-7%	?	/
CCOc1ccccc1NC(=O)N1CCC(NC(=O)C2CCCCC2)CC1	2%	-3%	-5%	0%	/
COCCn1c(C)cc(C(=O)COc2ncnc3ccc(Br)cc23)c1C	-17%	-2%	-1%	5%	2%
O=[N+]([O-])c1ccc(-c2cn3c(n2)CCC3)cc1	24µM*	?	?	15%	/
C/C(=N\NC(=O)c1ccco1)c1cc(Cl)sc1Cl	?	4%	?	?	/
CCC(=O)N1c2ccccc2CC1C(=O)NCc1cc(Br)ccc1OC (stereo not drawn)	-1%	/	/	/	/
c1ccc(N2CC3CCc4ccccc4C3=N2)cc1 (stereo not drawn)	8.5µM*	?	3.2µM*	?	/
Cc1ccc(N2NC(C)(c3cccs3)NC2=S)cc1 (stereo not drawn)	9.5µM*	4.5µM*	3.5µM*	?	22%
NC(=O)CC(NC(=O)Cc1cccc2ccccc12)c1ccc(N2CCN(c3ccccn3)CC2)c([N+](=O)[O-])c1 (stereo not drawn)	-2%	-6%	-1%	0%	/
CC(C)(C)c1ccc(C(=O)NC(Cc2c[nH]c3ccccc23)C(=O)OCC(=O)c2ccc(Cl)cc2)cc1 (stereo not drawn)	-4%	/	/	/	/
COC(=O)C(C)Oc1ccc2c(c1)O/C(=C\c1ccco1)C2=O (stereo not drawn)	3µM*	-5%	-8%	0%	/
CCc1cccc(CC)c1NC(=O)C1CCN(C(=O)c2ccco2)CC1	0%	0%	-4%	-1%	/
CCOC(=O)c1c(NC(=O)c2ccco2)sc2c1CCCC2	3%	9%	1%	12%	-12%
CC(C)CCNC(=O)c1cnc2sc(N3CCCCC3)nn2c1=O	-2%	/	/	/	/
O=C(Cc1ccccc1)NNC(=O)Nc1ccccc1	17µM*	-2%	2%	-2%	/
COC(=O)c1cc(NS(=O)(=O)c2ccc3c(c2)OCCO3)ccc1Cl	?	/	/	/	-21%
Cc1ccc2nc(-c3ccc(Cl)c(NC(=O)c4cccc([N+](=O)[O-])c4C)c3)oc2c1	-20%	/	/	/	2%
SMILES	FLuc counter	NPC1 prom act	Rab9 prom act	ELG1 genotox	SMN2 splice enh
N#C/C(=C\c1c[nH]c2ccccc12)C(=O)NCC1CCCO1 (stereo not drawn)	17µM*	18%	29%	?	/
Cc1ccc2c(=O)c(C(=O)NCc3cccs3)c[nH]c2c1	17µM*	17%	?	16%	-1%
COc1ccc(OC)c(Nc2ncnc3c2cnn3-c2cccc(Cl)c2)c1	0%	/	/	/	/
O=C1CCCC2=C1C1O[C@](CCCCN3C(=O)c4ccccc4C3=O)(Cc3ccccc31)O2	0%[11.5 µM]	-5%[1.84 µM]	0%[1.84 µM]	/	/
COc1ccc(NC(=S)N2CCC(N(C)CC3CCCO3)CC2)cc1Cl (stereo not drawn)	5%	0%	-2%	1%	-4%[1.84 µM]
Cc1ccc(-n2nc3ccc(NC(=O)c4cccc([N+](=O)[O-])c4C)cc3n2)cc1	?	-7%	-13%	8%	11%
O=C(NCC1CCCO1)c1ccc2[nH]c3c(c2c1)CCCC3 (stereo not drawn)	21µM*	5%	26%	12%	/
O=C(COc1ccc(F)c(Cl)c1)Nc1ccc(N2CCOCC2)cc1	/	/	/	-2%	/
Cc1ccc2oc(=O)c(S(=O)(=O)c3ccc(C(C)(C)C)cc3)cc2c1	-1%	/	/	/	-6%
Cc1cc(C)c(S(=O)(=O)Nc2ccc(-c3ccc(N4CCCCC4)nn3)cc2)c(C)c1	13µM*	/	/	/	/
Cc1ccc(C2=NNC(C(O)C(O)C(O)CO)S2)cc1 (stereo not drawn)	15µM*	18%	24%	?	-16%
COc1ccc(/C=C/C=N/NC(=O)COc2ccc(OC)cc2)cc1	4.8µM*	13%	19%	1%	23%
COC(=O)c1c(C)[nH]c(C(=O)CSc2ccc(Cl)cc2)c1C	4.8µM*	4µM*	2.5µM*	?	11µM*
COc1ccccc1/C=C1\SC(=S)N(CC(=O)NC2CCS(=O)(=O)C2)C1=O (stereo not drawn)	13µM*	-3%	3%	0%	/
O=Cc1ccc(OCC(=O)N2CCc3ccccc32)c(Br)c1	7.6µM*	6%	19%	?	/
N=c1c(C(=O)NC2CCCCC2)cc2c(=O)n3ccccc3nc2n1CCc1ccccc1	5%	1%	-6%	-7%	/
Cc1ccc(NC(=O)c2cccs2)cc1[N+](=O)[O-]	21µM*	21%	27%	-1%	/
O=C(NCCc1ccccc1)c1ccc(Cn2c(SCc3ccc(F)cc3)nc3cccnc32)cc1	4.8µM*	/	/	/	/
C/C(=N\Nc1ccc([N+](=O)[O-])cc1)c1cccc(N)c1	19µM*	?	?	14%	?
C(=N\Nc1nc2ccccc2[nH]1)/c1cccs1	3.8µM*	3.2µM*	4µM*	?	/
Cc1ccc(Nc2cc(-c3ccccc3)nc(C)n2)cc1	24µM*	/	/	/	/
COc1cccc(CC(=O)Nc2ccc3nc(N4CCC(C)CC4)cc(C)c3c2)c1	-13%	/	/	/	-18%
OCC(CBr)(CBr)CBr	-13%	-2%	-7%	1%	14%
O=C(CSc1nnc(SCc2ccccc2)s1)N/N=C/C=C/c1ccccc1[N+](=O)[O-]	24µM*	-6%	-3%	0%	7%
CCOC(=O)c1sc(NC(=O)CC)c(C#N)c1C	4%	-11%	-3%	21%	0%
CCn1nc(C)c(CNC(=O)c2cc(COc3ccccc3SC)on2)c1C	-16%	0%	-1%	-7%	/
O=C1/C(=C/C=C/c2ccco2)SC(=S)N1NS(=O)(=O)c1ccccc1	?	0%	-1%	-3%	/
CC1(C)CC(=O)c2sc(NC(=O)c3ccc4ncsc4c3)nc2C1	1.9µM*	?	?	?	11µM*
CCN1CCN(Cc2ccc(NC(=O)c3cc(NC(=O)c4ccc5n[nH]nc5c4)cc(OC)c3)cc2C(F)(F)F)CC1	2.7µM*	-7%	-3%	3%	/
